From the supplement of paper PMC11482750
± gives the standard deviation of the averaged measurements.

The targets below were run with CCC/C=C/C=O [trans-2-hexenal] (assay: control-subtracted net OSN firing rate; higher = stronger neuronal activation). Conditions: odorant dilution (vol/vol): 1/100.
Description: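 Single sensillum recordings from olfactory sensory neurons. The neurons sit in the maxillary palp or antennal sensilla of D. melanogaster (wild type, mutants, or at1 empty-neuron lines expressing Or42a homologs or the A181D S307P mutant) and of four Scaptomyza species. Each odorant was given as a 1 s pulse from 20 µl loaded on filter paper at 1:100 vol/vol, diluted in mineral oil (γ-hexalactone in DMSO). Spikes were counted in a 0.5 s window starting 0.2 s after onset, background was subtracted, the count was doubled, and the mean solvent-control response was subtracted.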

Target	control-subtracted net OSN firing rate
S. flava pb1b-like	-17.7 ± 8.2 spikes/s
S. montana pb2b-like	5.67 ± 5.1 spikes/s
S. hsui pb2b-like	15 ± 15 spikes/s
S. pallida pb3b-like	-10 ± 14 spikes/s
S. hsui pb2a-like	10 ± 12 spikes/s
S. pallida pb1b-like	-6.67 ± 7.2 spikes/s
Or67dGal4, UAS-Spal Or42a at1	205 ± 10 spikes/s
S. flava pb3b-like	26 ± 42 spikes/s
Canton-S (D. melanogaster) pb2a	4.86 ± 9.6 spikes/s
Canton-S (D. melanogaster) pb2b	0.857 ± 11 spikes/s
S. flava pb2a-like	1.67 ± 6.6 spikes/s
S. montana pb3a-like	3 ± 5.5 spikes/s
S. flava pb1a-like	152 ± 26 spikes/s
S. hsui pb1b-like	-16.3 ± 10 spikes/s
S. pallida pb1a-like	103 ± 25 spikes/s
S. pallida pb2b-like	6.67 ± 10 spikes/s
Or67dGal4, UAS-Sfla Or42a2 at1	3.14 ± 12 spikes/s
Canton-S (D. melanogaster) pb3a	0.167 ± 5.6 spikes/s

Target	control-subtracted net OSN firing rate
S. pallida pb3a-like	109 ± 24 spikes/s
Canton-S (D. melanogaster) pb1a	124 ± 31 spikes/s
S. montana pb1b-like	-11.3 ± 8.9 spikes/s
S. flava pb2b-like	15 ± 14 spikes/s
S. pallida pb2a-like	8.33 ± 6 spikes/s
Or67dGal4, UAS-Sfla Or42a4 at1	179 ± 43 spikes/s
S. montana pb2a-like	1 ± 8.5 spikes/s
S. montana pb3b-like	8.33 ± 8.7 spikes/s
S. hsui pb3b-like	-5 ± 4.2 spikes/s
S. hsui pb3a-like	147 ± 24 spikes/s
S. hsui pb1a-like	115 ± 18 spikes/s
S. flava pb3a-like	-3.33 ± 9.6 spikes/s
Canton-S (D. melanogaster) pb3b	-0.833 ± 5.7 spikes/s
Canton-S (D. melanogaster) pb1b	-5.33 ± 9 spikes/s
Or67dGal4, UAS-Sfla Or42a3 at1	144 ± 32 spikes/s
Or67dGal4, UAS-Dmel Or42a at1	110 ± 52 spikes/s
S. montana pb1a-like	145 ± 34 spikes/s
